According to the antibiotic and cytotoxicity screens of Wong et al. (2023):
About 3,300 (8.5%) of roughly 39,000 compounds were called active. The sample as a whole holds a higher share of actives than the screen did.

System: HepG2
Assay: cytotoxicity call (relative viability < 0.9)
Conditions: 10 µM

| Compound | cytotoxicity call |
| --- | --- |
| O=C(C=Cc1ccc(O)c(O)c1)C=C(O)C=Cc1ccc(O)c(O)c1 | active |
| C[C@@H]1CN([C@H](C)CO)C(=O)c2cc(NC(=O)Nc3ccc(F)cc3)ccc2O[C@@H](C)CCCCO[C@H]1CN(C)Cc1ccc2c(c1)OCO2 | active |
| Cc1c(-c2ccccc2)n(C[C@@H](O)CN)c2ccccc12 | active |
| C[C@@H]1CCCCO[C@@H](CN(C)Cc2ccc(C(F)(F)F)cc2)[C@H](C)CN([C@H](C)CO)C(=O)c2cc(NC(=O)Nc3ccc(C(F)(F)F)cc3)ccc2O1 | inactive |
| C[C@H](CO)N1C[C@H](C)[C@@H](CN(C)C(=O)Nc2cccc3ccccc23)OCCCC[C@H](C)Oc2ccc(NC(=O)CCC(F)(F)F)cc2C1=O | active |
| O=C(C[C@H]1C[C@H]2c3cc(NS(=O)(=O)c4ccc(F)cc4)ccc3O[C@H]2[C@@H](CO)O1)NCCN1CCCCC1 | inactive |
| C[C@@H]1CN([C@@H](C)CO)C(=O)c2cc(NC(=O)Cc3ccccc3)ccc2O[C@@H]1CN(C)Cc1ccc(-c2ccccc2)cc1 | active |
| CCNC(=O)C[C@@H]1CC[C@H]2[C@@H](COc3ccc(NS(=O)(=O)c4ccccc4C)cc3C(=O)N2C)O1 | inactive |
| C[C@H](CO)N1C[C@H](C)[C@H](CN(C)Cc2ccc(Cl)c(Cl)c2)Oc2c(NC(=O)Nc3ccc(F)cc3)cccc2C1=O | inactive |
| C=C1CC2C3C=C(C)C4=CC(=O)CCC4(C)C3CCC2(C)C1(OC(C)=O)C(C)=O (configuration not stated) | inactive |
| CN1CCN(C)[C@@H](CO)C1 | inactive |
| C[C@H](CO)N1C[C@H](C)[C@H](CN(C)Cc2ccc(-c3ccccc3)cc2)Oc2c(NC(=O)c3ccc(-c4nccs4)cc3)cccc2C1=O | inactive |
| COc1ccc([C@@H]([C@H](Cc2ccccc2)OC(C)=O)N2C[C@H](CC(=O)N(C)C)[C@@H]3C(=NO[C@H]3c3ccccc3)[C@@H]2Cc2ccccc2)cc1 | inactive |
| COc1cccc([C@@H](N)c2ccccc2)c1 | inactive |
| C[C@@H]1CCCCO[C@@H](CN(C)C(=O)C2CCCCC2)[C@H](C)CN([C@@H](C)CO)C(=O)c2cc(NS(=O)(=O)c3ccc(Cl)cc3)ccc2O1 | inactive |
| C[C@@H]1CN([C@H](C)CO)C(=O)Cc2cc(NC(=O)Nc3ccc4c(c3)OCO4)ccc2O[C@@H]1CN(C)Cc1ccc(-c2ccccc2)cc1 | active |
| COc1ccc(S(=O)(=O)N(C)C[C@@H]2Oc3ccc(NS(=O)(=O)c4ccccc4)cc3CC(=O)N([C@H](C)CO)C[C@H]2C)cc1 | inactive |
| C[C@@H]1CN([C@H](C)CO)C(=O)c2cc(NC(=O)Nc3ccc4c(c3)OCO4)ccc2O[C@@H]1CN(C)Cc1ccc(Oc2ccccc2)cc1 | active |
| O=C(Cn1cnnn1)NS(=O)(=O)c1ccccc1 | inactive |
| COc1ccc(S(=O)(=O)N(C)C[C@@H]2Oc3ccc(NS(=O)(=O)c4c(C)noc4C)cc3CC(=O)N([C@H](C)CO)C[C@@H]2C)cc1 | inactive |
| C#CC[C@H](c1nc2cc(Cl)ccc2c(=O)n1Nc1ccccc1)N(CCCN)C(=O)c1cccc(Cl)c1F | active |

| Compound | cytotoxicity call |
| --- | --- |
| C[C@@H]1CCCCO[C@H](CN(C)Cc2ccc3c(c2)OCO3)[C@H](C)CN([C@H](C)CO)C(=O)c2cc(NS(=O)(=O)c3ccc(Cl)cc3)ccc2O1 | inactive |
| CC(=O)O[C@H]1C[C@](C)(O)C2=C[C@@H](O)[C@@](C)(O)[C@@H]2[C@H]2OC(=O)[C@@H](C)[C@@H]21 | inactive |
| C[C@@H]1CN([C@H](C)CO)C(=O)c2cc(NS(=O)(=O)c3cccs3)ccc2O[C@H]1CN(C)S(C)(=O)=O | inactive |
| CCOC(=O)C1=C(C)NC(c2ccccc2)=C(C(=O)OCc2ccc([N+](=O)[O-])cc2)[C@@H]1C#Cc1ccccc1 | inactive |
| C[C@H](CO)N1C[C@H](C)[C@H](CN(C)C(=O)NC2CCCCC2)OCCCC[C@H](C)Oc2ccc(NC(=O)Cc3ccccc3)cc2C1=O | inactive |
| CN(C)CC(=O)N1CC(=O)N2[C@H](CO)[C@@H](c3ccc(C#Cc4cccnc4)cc3)[C@@H]2C1 | inactive |
| C[C@H]1CN([C@@H](C)CO)C(=O)c2cc(NC(=O)Nc3cccc4ccccc34)ccc2O[C@H]1CN(C)C(=O)Nc1ccc(F)cc1 | inactive |
| COc1ccc(/C=C/C(=O)C=C(O)/C=C/c2ccc(OC)c(OC)c2)cc1OC | inactive |
| C[C@@H]1CCCCO[C@@H](CN(C)Cc2ccc(Cl)c(Cl)c2)[C@H](C)CN([C@H](C)CO)C(=O)c2cc(NC(=O)c3ccccc3)ccc2O1 | inactive |
| O=C(C[C@H]1CC[C@@H]2[C@H](COC[C@H](O)CN2C(=O)c2ccc(F)cc2)O1)NCCCN1CCOCC1 | inactive |
| COc1ccc(CNC(=O)c2cc3c(c(-c4cccc(-c5ccc(C#N)cc5)c4)n2)[C@H](CCO)N([S@@](=O)C(C)(C)C)C3)cc1 | inactive |
| COc1ccccc1S(=O)(=O)N1C[C@@H](O)COC[C@@H]2O[C@H](CC(=O)O)CC[C@H]21 | inactive |
| Cc1noc(C)c1S(=O)(=O)N(C)C[C@H]1Oc2ccc(NC(=O)C3CCCCC3)cc2CC(=O)N([C@@H](C)CO)C[C@H]1C | inactive |
| C[C@H]1CN([C@@H](C)CO)C(=O)c2cc(C#CCN(C)C)cnc2O[C@@H]1CN(C)S(=O)(=O)c1cn(C)cn1 | inactive |
| C[C@@H]1CN([C@H](C)CO)S(=O)(=O)c2ccc(C#CCN(C)C)cc2O[C@H]1CN(C)C(=O)Nc1ccccc1F | inactive |
| C[C@@H]1CCCCO[C@@H](CN(C)C(=O)Nc2ccc3c(c2)OCO3)[C@H](C)CN([C@@H](C)CO)C(=O)c2cc(NC(=O)CCC(F)(F)F)ccc2O1 | inactive |
| C[C@@H]1CN([C@H](C)CO)C(=O)c2cc(NC(=O)Cc3ccccc3)ccc2O[C@@H](C)CCCCO[C@H]1CN(C)C(=O)Nc1ccc2c(c1)OCO2 | inactive |
| CNC(=O)Cn1c(=O)c2c(OC)ccnc2n(C)c1=O | inactive |
| C[C@@H]1CN([C@@H](C)CO)C(=O)c2cccc(NS(=O)(=O)c3ccc(Cl)cc3)c2O[C@H]1CN(C)Cc1ccc(C(=O)Nc2ccccc2N)cc1 | inactive |
| C[C@@H]1CN([C@H](C)CO)C(=O)Cc2cc(NC(=O)Cc3cn(C)c4ccccc34)ccc2O[C@@H]1CN(C)Cc1ccc(Cl)c(Cl)c1 | active |
| O=C1CSC(=Nc2nccs2)N1 | inactive |
